NS1 inh = inhibitors of influenza NS1 protein function; AID 2326; actives 0.4% (n = 270,000); Potency, µM (titrated, usually from 46.1 µM), for the others: at the highest dose activity, positive = more growth; calls by dose curve; also: potency is read from the fitted curve at half-maximal effect; actives are rising curves; nearly all actives have a fitted effect of over 50% in size
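Compounds were scored for reversing the slow growth caused by influenza A NS1 in S. cerevisiae, measured by optical density at 600 nm. Assay medium contained 2% galactose at pH 6.0; NS1-free yeast of the same strain were the positive control.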
Shiga inhibitor = Shiga toxin inhibition; Vero cells, Shiga toxin protein synthesis inhibition reporter; inhibition, % at 38.7 µM; actives 9.2% (n = 290,000); AID 2315; in the data active = inhibition mostly above about 28%, no sharp cut-off; inactive = mostly below about 43%; also: 0% is about no effect
Pf growth 48h = inhibits P. falciparum growth in the first generation, 48 h; P. falciparum luciferase growth in erythrocytes, 48 h; Potency, µM (titrated, usually from 28.7 µM), inactives show top-dose activity change, negative = inhibition, hits mostly inhibitors; actives 5.9% (n = 310,000); AID 504832; also: potency is read from the fitted curve at half-maximal effect; % is scaled to controls: 0 for no effect and ±100 for the full control effect
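Here the parasites carry a stable luciferase gene and grow inside erythrocytes in Albumax-based RPMI medium with compound for one erythrocytic cycle. Activity is scored as loss of luminescent signal.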
Pf growth 96h = inhibits malaria parasite growth, 96 h; P. falciparum luciferase reporter growth, 96 h; Potency, µM (top dose mostly 28.7 µM), inactives show at the top dose activity change, negative = inhibition, hits mostly inhibitors; actives 6.9% (n = 320,000); AID 504834; also: potency is read from the fitted curve at half-maximal effect; % is scaled to controls: 0 for no effect and ±100 for the full control effect
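Plates of compound plus infected erythrocytes (2% hematocrit, 0.05% parasitemia final) incubate 96 hours, 37 C, 5% CO2. Detection reagent added; reduced luminescence from the parasites' luciferase reporter flags inhibition.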
SARS PLP yeast = inhibitors of SARS-CoV papain-like protease in yeast; S. cerevisiae expressing SARS-CoV PLpro, growth rescue; Potency, µM (highest dose often 32.9 µM), for inactives: top-dose activity, positive = growth rescue, actives largely listed as activators; actives 0.19% (n = 330,000); AID 485353; calls by dose curve; also: potency is read from the fitted curve at half-maximal effect; 0% is about no effect; nearly all actives have a fitted effect of over 55% in size
Cycloheximide cs = counter-screen hit for Shiga toxin inhibitors, cycloheximide; cell reporter, cycloheximide protein synthesis inhibition counterscreen; max response, %; actives 12% (n = 300,000); AID 2314; in the data active = max response mostly above about 13%, no sharp cut-off; inactive = mostly below about 14%; also: read at 38.3 µM for the half of the compounds with a filed dose; 0% is about no effect
Starred values were filed as active, the others as inactive; i = inactive; ? = inconclusive; · = not tested or not shown; [ ] = another dose, or the depositor's remark. This is a sample that favours compounds with a hit; in the whole collection about 21% have one here. Unless noted, calls follow the shape of the dose curve; as a rule, active = well fitted inhibition curve with a large enough effect; inconclusive = small, poorly fitted or top-dose-only effect, or another doubt; inactive = no such curve, though single readings can be large or run the other way.

SMILES	NS1 inh	Shiga inhibitor	Pf growth 48h	Pf growth 96h	SARS PLP yeast	Cycloheximide cs
COc1ccc(OC)c(C2/C(=C(\O)c3c(C)nc4ccccn34)C(=O)C(=O)N2CCCN(C)C)c1 (stereo unspecified)	6%	·	·	·	·	·
c1ccc(Nc2nc(N3CCCC3)nc(N3CCCC3)n2)cc1	-32%	-3	·	12µM*	-7%	-3
Cc1ccc(N=C(NO)c2nonc2N)cc1	3%	95*	?	·	3%	46*
COc1ccc(Cn2nnnc2C(CC(C)C)N2CCC(C(N)=O)CC2)cc1 (stereo unspecified)	-4%	77*	-10%	?	0%	44*
O=C(N/N=C/c1ccc(Cl)cc1Cl)c1cccc(N2CCCC2=O)c1	8%	44	?	-27%	1%	16*
CCOC(=O)C1=C(C)N=C2SC(C)C(=O)N2C1c1cccc(F)c1 (stereo unspecified)	26%	-13	·	?	2%	-11
COc1ccc(N(CCCN2C(=O)c3cccc4cccc(c34)C2=O)C(=O)c2cccs2)cc1	12%	-9	-13%	?	?	1
O=C(COc1ccc(Br)cc1CO)Nc1ccc(S(=O)(=O)N2CCCC2)cc1	·	·	9.3µM*	?	4%	·
O=C(NCCN1CCOCC1)c1csc2c1CCCCC2	-7%	18	3%	9%	-1%	10
CN(CC(=O)Nc1ccc(Cl)cc1)c1ccc(S(=O)(=O)N2CCCCC2)cc1[N+](=O)[O-]	-12%	-13	?	2.9µM*	6%	-4
Cc1cn(CC(=O)c2ccccc2)c2ccccc12	20%	0	?	-2%	-2%	12
CC(=O)OC1c2ccccc2C(=O)N1Cc1ccccc1Cl (stereo unspecified)	3%	-4	11%	-1%	19%	-4
O=C(Nc1ccc(F)cc1F)c1c(C(F)(F)F)ccnc1Oc1cccc(C(F)(F)F)c1	5%	5	15µM*	10µM*	0%	-1
NC(=O)c1ccc(NC(=O)CSc2nnc(-c3ccccn3)n2N)cc1	·	-5	46%	?	1%	3
O=C(NCC1CCCO1)c1sc2cc(Cl)ccc2c1Cl (stereo unspecified)	-14%	76*	128%	?	-16%	54*
COC(=O)c1c(NC(C)=O)sc2c1CCCC2	-99%	-10	-8%	?	-8%	-5
CCOC(=O)c1c(CSC(=N)N)n(-c2ccccc2)c2cc(Br)c(OC(C)=O)cc12	?	-13	2.9µM*	2.1µM*	0%	-2
CCOC(=O)C1CCN(C(=O)c2oc3ccc4c(c3c2C)C(O)CC2(CCCCC2)O4)CC1 (stereo unspecified)	-4%	1	?	0%	2%	10
Cc1ccc(CNC(=O)CCOc2ccc(C(C)(C)C)cc2)cc1	1%	-3	·	?	-12%	-4
O=[N+]([O-])c1ccc(NCc2ccc(Cl)cc2)nc1	-5%	63*	295%	93%	-2%	39*
COC(=O)C1(CC2CC(c3ccncc3)=NO2)CCN(C(=O)OC(C)(C)C)CC1 (stereo unspecified)	·	·	?	?	-2%	·
O=c1c(Cc2ccc(F)cc2)c(O)ccn1Cc1cccc(Cl)c1	-3%	-6	12µM*	13µM*	8%	-1
CCOc1cc(/C=C2/C(=N)N3C=CSC3=NC2=O)ccc1OCCCOc1ccccc1C	0%	16	?	?	-10%	38*
Cc1ccc(S(=O)(=O)CCC(=O)OCC(=O)Nc2cc(S(=O)(=O)N3CCOCC3)ccc2C)cc1	·	·	?	6%	-2%	·
O=C(Nc1ccc2c(c1)OCO2)c1ccc(CO)cc1	·	·	356%	i	4%	·
SMILES	NS1 inh	Shiga inhibitor	Pf growth 48h	Pf growth 96h	SARS PLP yeast	Cycloheximide cs
CN1CCN(C(=S)NC(=O)/C=C/c2cccs2)CC1	-1%	5	-31%	3%	1%	22*
O=C(NCC1CCCO1)c1c(O)c2c([nH]c1=O)CCCC2 (stereo unspecified)	-3%	29	88%	?	-7%	13*
CNC[C@@H](CC1CCCCC1)NC[C@H](CC(C)C)NCCc1cccc(C(F)(F)F)c1	?	-11	?	1.9µM*	-14%	-9
CC(=O)N1CCN(S(=O)(=O)c2ccc(F)c(Cl)c2)CC1	·	-10	1%	-1%	-1%	-3
O=C(O)COc1ccc(/C=C/C(=O)c2ccc3ccccc3c2)cc1	11%	20	-30%	?	0%	14
CC(OC(=O)c1cnc2ccccc2n1)c1ccccc1Cl (stereo unspecified)	-33%	69*	52%	85%	-2%	36*
CCCc1ccc(Oc2cc(C)nc(N3CCOCC3)n2)cc1	-29%	23	36%	-2%	13%	9
CCOC(=O)c1c(NC(=O)C(C)N2CCN(S(=O)(=O)c3cccs3)CC2)sc2c1CCC(C)C2 (stereo unspecified)	4%	-5	16%	?	7%	-1
O=C1/C(=C/N(C(=O)c2ccco2)c2ccc(Br)cc2)Sc2ccccc21	-17%	0	75%	-23%	-25%	37*
CCOC(=O)c1oc2cc(O)c(CC)cc2c(=O)c1-c1ccc2c(c1)OCCO2	-23%	-4	-22%	-2%	-1%	-4
O=S(=O)(c1ccc2c(c1)OCCO2)N1CCN(S(=O)(=O)c2cccc[n+]2[O-])CC1	·	7	·	·	·	5
CCCCCNC(=O)CCCCn1c(=O)[nH]c2cc(OCC)c(OCC)cc2c1=O	1%	-10	0%	-30%	0%	-5
COc1ccc([C@]23Cc4cc(C#N)ccc4[C@H](O2)c2c(cc(C)n(Cc4ccccc4)c2=O)O3)cc1	22%	i	1.9µM*	-4%[5.75 µM]	2%[6.58 µM]	8
Cc1ccc(NC(=O)COc2ccc(Br)cc2CO)cc1S(=O)(=O)N1CCOCC1	·	·	·	·	0%	·
CC1=CC(C)(C)N2C(=O)C3(NCCc4c3[nH]c3ccccc43)c3cc(C)cc1c32 (stereo unspecified)	-5%	-4	?	?	-1%	0
Cc1ccc(NC(=O)c2cnccn2)c(C)c1	-8%	38*	74%	241%	-5%	21*
COC(=O)c1[nH]c2ccc(Br)cc2c1NC(=O)CN1CCCCC1CCO (stereo unspecified)	16%	35	?	5.2µM*	-1%	-1
CC1Oc2ccccc2N(CC(=O)N2CCCC2)C1=O (stereo unspecified)	23%	-11	0%	4.7µM*	3%	0
OCC1(CCCc2ccccc2)CCN(Cc2cnc(N3CCOCC3)s2)CC1	1%	-3	-8%	9.3µM*	0%	-1
CC(C)N(C(=O)CSc1nc2ccccc2n1Cc1ccccc1)C(C)C	-1%	5	?	1%	-2%	1
COc1ccc(C)cc1NC(=O)c1nnn(Cc2cccc(C(F)(F)F)c2)c1N	·	6	-2%	13µM*	-7%	0

Compound activity (PubChem)
